Assay results from the antibiotic and cytotoxicity screens of Wong et al. (2023).
Out of some 39,000 compounds screened, about 500 (1.3%) were called active. The sample holds actives, similar compounds and a random draw of the others, so the mix is not that of the screen.

tested on: S. aureus RN4220; assay: growth inhibition call (relative growth <= 0.2); conditions: 50 µM

Growth inhibition call, active:
Brc1ccc2nc(N3CCCN(Cc4ccccc4)CC3)nc(NC3CCN(Cc4ccccc4)CC3)c2c1
Nc1nc(C(=CCC(=O)O)C(=O)NC2C(=O)N3C(C(=O)O)=CCSC23)cs1 (centres undefined)
CON=C(C(=O)N[C@@H]1C(=O)N2C(C(=O)O)=C(CSc3nc(=O)c(O)nn3C)CS[C@H]12)c1csc(N)n1
CNC(CC(C)C)C(=O)NC1C(=O)NC(CC(N)=O)C(=O)NC2C(=O)NC3C(=O)NC(C(=O)NC(C(=O)O)c4cc(O)cc(O)c4-c4cc3ccc4O)C(O)c3ccc(c(Cl)c3)Oc3cc2cc(c3OC2OC(CO)C(O)C(O)C2OC2CC(C)(N)C(O)C(C)O2)Oc2ccc(cc2Cl)C1O.Cl (centres undefined)
CCCCCCCCCC(=O)N[C@@H](Cc1c[nH]c2ccccc12)C(=O)N[C@H](CC(N)=O)C(=O)N[C@@H](CC(=O)O)C(=O)N[C@@H]1C(=O)NCC(=O)N[C@@H](CCCN)C(=O)N[C@@H](CC(=O)O)C(=O)N[C@H](C)C(=O)N[C@@H](CC(=O)O)C(=O)NCC(=O)N[C@H](CO)C(=O)N[C@@H]([C@H](C)CC(=O)O)C(=O)N[C@@H](CC(=O)c2ccccc2N)C(=O)O[C@@H]1C
COc1ccccc1CNC(=O)C[C@H]1CC[C@H]2[C@@H](COC[C@H](O)CN2C(=O)Nc2ccc(Cl)cc2)O1
CC(C)(Sc1cc(C(C)(C)C)c(O)c(C(C)(C)C)c1)Sc1cc(C(C)(C)C)c(OCC(=O)O)c(C(C)(C)C)c1
C[C@@H]1CN([C@H](C)CO)C(=O)c2cccc(NS(C)(=O)=O)c2O[C@@H]1CN(C)C(=O)Nc1ccc(C(F)(F)F)cc1
Cc1nc2c(=O)n(C)c(=O)n(C)c2nc1Cl
C[C@H](CO)N1C[C@H](C)[C@H](CN(C)Cc2ccccc2)Oc2ccc(NC(=O)Nc3ccc(C(F)(F)F)cc3)cc2C1=O

Growth inhibition call, inactive:
C[C@H]1CCCCO[C@@H](CN(C)C(=O)Nc2ccc3c(c2)OCO3)[C@@H](C)CN([C@@H](C)CO)C(=O)c2cc(NC(=O)CCC(F)(F)F)ccc2O1
C[C@@H]1CN([C@H](C)CO)C(=O)c2cc(NS(=O)(=O)c3cn(C)cn3)ccc2O[C@@H](C)CCCCO[C@H]1CN(C)C(=O)Nc1ccc(C(F)(F)F)cc1
CCCNC(=O)N1C[C@H](O)COC[C@H]2O[C@@H](CC(=O)N3CCOCC3)CC[C@@H]21
C[C@@H]1CN([C@H](C)CO)S(=O)(=O)c2ccc(-c3cccc(C(=O)N(C)C)c3)cc2O[C@H]1CN(C)C(=O)Cc1ccccn1
C[C@@H]1CN([C@@H](C)CO)C(=O)c2cc(NS(C)(=O)=O)ccc2O[C@@H](C)CCCCO[C@H]1CN(C)S(=O)(=O)c1cn(C)cn1
CC(C)NC(=O)Nc1ccc2c(c1)C(=O)N([C@H](C)CO)C[C@@H](C)[C@@H](CN(C)C(=O)Nc1ccc(C(F)(F)F)cc1)OCCCC[C@@H](C)O2
C[C@H](CO)N1C[C@H](C)[C@H](CN(C)C(=O)Nc2ccc(C(F)(F)F)cc2)Oc2c(NC(=O)C3CCCCC3)cccc2C1=O
O=C(C[C@H]1CC[C@@H]2[C@H](COC[C@@H](O)CN2C(=O)Nc2cccc(F)c2)O1)NCCCN1CCOCC1
Cc1ccc(S(=O)(=O)N(C)C[C@H]2OCCCC[C@H](C)Oc3ccc(NC(=O)Nc4c(C)noc4C)cc3C(=O)N([C@H](C)CO)C[C@@H]2C)cc1
O=C1c2ccccc2C(=O)c2c(NCCNCCO)ccc(NCCNCCO)c21
C[C@H](CO)N1C[C@H](C)[C@H](CN(C)Cc2ccccc2C(F)(F)F)OCc2ccccc2-c2ccccc2C1=O
Cc1ccc(S(=O)(=O)N(C)C[C@H]2Oc3c(NC(=O)Nc4ccc(C(F)(F)F)cc4)cccc3C(=O)N([C@H](C)CO)C[C@H]2C)cc1
C[C@H]1N(c2cnn(C)c2)C(=O)COC12CCN(S(C)(=O)=O)CC2
C[C@H](CO)N1C[C@H](C)[C@@H](CN(C)Cc2ccncc2)Oc2c(NS(=O)(=O)c3cn(C)cn3)cccc2C1=O
O=P(O)(O)CN(CCN(CP(=O)(O)O)CP(=O)(O)O)CP(=O)(O)O
C[C@@H]1CCCCO[C@@H](CN(C)C(=O)c2ccncc2)[C@H](C)CN([C@H](C)CO)C(=O)c2cc(NC(=O)C3CCCCC3)ccc2O1
Cc1ccc(S(=O)(=O)N2C[C@@H](O)COC[C@H]3O[C@@H](CC(=O)NCCN4CCCCC4)CC[C@@H]32)cc1
Cc1ccc(S(=O)(=O)N(C)C[C@@H]2Oc3ccc(N(C)C)cc3CC(=O)N([C@@H](C)CO)C[C@@H]2C)cc1
C[C@@H]1CN([C@@H](C)CO)S(=O)(=O)c2ccc(C#Cc3ccc(F)cc3)cc2O[C@@H]1CN(C)C(=O)CN(C)C
COC(=O)[C@@H]1N2C(=O)[C@@H](N3CC4=C[C@@H](C5CC5)n5c(=O)n(C)c(=O)n5[C@@H]4[C@@H]3[C@@H](O)Cc3ccccc3)[C@H]2SC1(C)C
O=C(C[C@H]1C[C@@H]2c3cc(NS(=O)(=O)c4ccc(F)cc4)ccc3O[C@@H]2[C@H](CO)O1)NCc1cccc(F)c1
COc1ccc2c3c(n(c2c1)C)[C@H](CO)N(Cc1cc(cc(c1)OC)OC)C[C@]13CN(C1)C(=O)NC(C)C
Cc1ccc(S(=O)(=O)N(C)C[C@H]2Oc3c(NS(=O)(=O)c4ccc(F)cc4)cccc3C(=O)N([C@@H](C)CO)C[C@H]2C)cc1
C[C@@H]1CN([C@H](C)CO)C(=O)c2cc(NC(=O)C3CCCCC3)ccc2O[C@@H](C)CCCCO[C@@H]1CN(C)C(=O)Nc1ccccc1
C[C@H](CO)N1C[C@H](C)[C@@H](CN(C)Cc2ccc(C(F)(F)F)cc2)OCCCC[C@H](C)Oc2ccc(NC(=O)c3ccncc3)cc2C1=O
C[C@H]1CCCCO[C@@H](CN(C)Cc2ccc3c(c2)OCO3)[C@@H](C)CN([C@@H](C)CO)C(=O)c2cc(NC(=O)CCC(F)(F)F)ccc2O1
CCCC#Cc1ccc2c(c1)O[C@@H](CN(C)C(=O)c1cnccn1)[C@@H](C)CN([C@@H](C)CO)S2(=O)=O
O=C(C[C@H]1CC[C@@H]2[C@H](COC[C@@H](O)CN2C(=O)Nc2ccc(C(F)(F)F)cc2)O1)NCc1ccncn1
COc1cccc(CNC(=O)C[C@@H]2C=C[C@@H](NC(=O)C3CCOCC3)[C@H](CO)O2)c1
C[C@H]1CN([C@@H](C)CO)C(=O)c2cccc(NC(=O)Nc3ccc4c(c3)OCO4)c2O[C@H]1CN(C)C(=O)Nc1cccc2ccccc12
Cc1ccc(S(=O)(=O)N(C)C[C@H]2Oc3ccc(NS(=O)(=O)c4c(C)noc4C)cc3CC(=O)N([C@@H](C)CO)C[C@H]2C)cc1
COc1cccc(NC(=O)N[C@H]2C=C[C@@H](CC(=O)N3CCN(C)CC3)O[C@@H]2CO)c1
C[C@H]1CN([C@@H](C)CO)C(=O)c2cccc(NS(C)(=O)=O)c2O[C@@H]1CN(C)C(=O)Nc1ccc(C(F)(F)F)cc1
COc1cccc(S(=O)(=O)Nc2ccc3c(c2)[C@@H]2C[C@@H](CC(=O)NC4CCCCC4)O[C@@H](CO)[C@@H]2O3)c1
COc1cccc(NC(=O)N2C[C@H](O)COC[C@@H]3O[C@H](CC(=O)NCCCN4CCOCC4)CC[C@H]32)c1
Cc1cc2nc3ccc(N(C)C)cc3[s+]c2cc1N.[Cl-]
Cc1cc(C)c(-c2ccc(NC(=O)[C@H](Cc3ccc(C(=O)NCCS(=O)(=O)O)cc3)c3ccc(-c4ccc(C(C)(C)C)cc4)cc3)cc2)c(C)c1
C[C@@H]1CN([C@H](C)CO)C(=O)c2cc(NC(=O)Nc3cccc4ccccc34)ccc2O[C@H]1CN(C)S(=O)(=O)c1cccs1
C[C@@H]1CN([C@H](C)CO)C(=O)c2c(c3ccccc3n2C)-c2ccccc2CO[C@@H]1CN(C)Cc1ccc(Cl)c(Cl)c1
CCC(=C(CC)c1ccc(O)cc1)c1ccc(O)cc1
CC(=O)N(C)C[C@H]1Oc2ncc(C#C[C@@H](C)O)cc2C(=O)N([C@@H](C)CO)C[C@@H]1C
Cc1noc(C)c1NC(=O)N(C)C[C@H]1Oc2ccc(NS(=O)(=O)c3ccccc3)cc2C(=O)N([C@@H](C)CO)C[C@H]1C
CC(=O)Oc1cccc(O)c1
C[C@@H](NC(=O)COc1ccccc1)C(=O)O
C[C@H]1CN([C@@H](C)CO)C(=O)c2cc(C#Cc3ccccc3F)cnc2O[C@@H]1CN(C)C(=O)C1CCOCC1
CS(=O)(=O)CCNCc1ccc(-c2ccc3ncnc(Nc4ccc(OCc5cccc(F)c5)c(Cl)c4)c3c2)o1 [listing 1 of 2 here]
CS(=O)(=O)CCNCc1ccc(-c2ccc3ncnc(Nc4ccc(OCc5cccc(F)c5)c(Cl)c4)c3c2)o1 [listing 2 of 2 here]
COc1ccc(S(=O)(=O)Nc2cccc3c2O[C@@H](CN(C)S(=O)(=O)c2cn(C)cn2)[C@@H](C)CN([C@H](C)CO)C3=O)cc1
CC1=C(C(=O)O)N2C(=O)C(NC(=O)C(N)c3ccc(O)cc3)C2SC1 (centres undefined)
